Drawing on PubChem BioAssay (NCI), this text covers growth for 7 compounds.

This is part of a sample that, as a whole, favours compounds with a hit. Of some 83,000 tested, about 20% had one in any assay.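 Cells were grown in 96-well plates and exposed to the test compound at a single concentration for 48 hours; results are reported as percent growth, with values below 10 considered active.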 A number with no mark means an inactive call. Activity calls are given as the source filed them.

Some test systems named below: NCI-H23 lung; NCI-H226 lung; HOP-62 NSCLC; NCI-H460 lung; HOP-92 NSCLC; NCI-H522 lung; A549/ATCC NSCLC; 786-0 renal; COLO 205 colon; DU-145 prostate; K-562 leukemia; MALME-3M melanoma; MDA-MB-231 breast; RXF 393 renal; SF-268 CNS; SF-295 CNS; SF-539 CNS; UACC-257 melanoma; M14 melanoma; NCI-H322M lung.
What all share (assay): NCI-60 one-dose screen, 48 h (100 = growth as untreated, 0 = no growth, -100 = all killed)
Common to all, as to conditions: 10 µM unless noted

Consider `COCC[C@H]1CCC/C=C/[C@@H]2C[C@H](O)C[C@H]2[C@H](O)/C=C/C(=O)O1`, for which the growth in the test with NCI-H23 lung was 6.07% (active); in the test on NCI-H226 lung, -40.4% (active); in the test with HOP-62 NSCLC, 31.5%; in the test on NCI-H460 lung, 15.1%; in the test on HOP-92 NSCLC, -8.55% (active); with NCI-H522 lung, -28.6% (active). In addition, the growth is 13.6% in the test with A549/ATCC NSCLC; -45.9% (active) in the test on 786-0 renal; -64.4% (active) with COLO 205 colon; 6.25% (active) in the test with DU-145 prostate; 10.4% with K-562 leukemia; -24.4% (active) in the test with MALME-3M melanoma. Moreover, the growth is -85.5% (active) in the test with MDA-MB-231 breast; -4.97% (active) in the test on RXF 393 renal; 12.6% in the test with SF-268 CNS; -2.69% (active) with SF-295 CNS; 28.3% in the test on SF-539 CNS; 16.7% in the test on UACC-257 melanoma. Further, the growth with M14 melanoma is 9.75% (active).

Consider `Cc1[nH]c(C(=O)Nc2cccc(OC3CCNCC3)c2)c(Cl)c1Cl`, for which the growth in the test on NCI-H23 lung is 75.3%; in the test with NCI-H226 lung, 91.4%; in the test on HOP-62 NSCLC it was 86.9%; in the test with NCI-H460 lung it was 77%; in the test with HOP-92 NSCLC it was 22.9%; with NCI-H522 lung it was 99.2%. Further, the growth with A549/ATCC NSCLC was 68.6%; with 786-0 renal it was 63.8%; in the test with COLO 205 colon, -35.3% (active); in the test on DU-145 prostate it was 88%; in the test on K-562 leukemia, 0.0646% (active); in the test with MALME-3M melanoma it was 27.2%. Further, the growth in the test on MDA-MB-231 breast is 50.7%; with RXF 393 renal it was 40.9%; in the test on SF-268 CNS it was 74.5%; in the test on SF-295 CNS it was 58.7%; in the test on SF-539 CNS, 71.5%; with UACC-257 melanoma it was 17.7%. For the same compound, the growth in the test on M14 melanoma was -12.4% (active).

Turning to `COc1ccc(C2=NN(C(=O)c3cc(OC)c(OC)c(OC)c3)C(c3ccc(N(C)C)cc3)C2)cc1` (configuration not stated), the growth was 26.4% in the test with NCI-H23 lung; 20.6% with NCI-H226 lung; 54.5% in the test on HOP-62 NSCLC; 3.74% (active) in the test on NCI-H460 lung; 21.6% with HOP-92 NSCLC; -32.4% (active) in the test on NCI-H522 lung. For the same compound, the growth is 30% with A549/ATCC NSCLC; 13.6% in the test on 786-0 renal; 10.7% in the test with DU-145 prostate; 44.2% in the test with K-562 leukemia; 84% with MALME-3M melanoma; 9.57% (active) in the test with MDA-MB-231 breast. Further, the growth in the test with RXF 393 renal is -18.5% (active); in the test on SF-268 CNS, 46.6%; in the test on SF-295 CNS it was 1.04% (active); in the test on SF-539 CNS it was -37% (active); in the test with UACC-257 melanoma it was 62.6%; in the test with M14 melanoma, 2.04% (active).

Consider `O=C(CN1CCN(c2cc3c(cc2F)c(=O)c(C(=O)O)cn3C2CC2)CC1)N/N=C/c1ccncc1`, for which the growth with NCI-H23 lung was 102%; in the test with NCI-H226 lung it was 100%; in the test on HOP-62 NSCLC it was 92.2%; with NCI-H460 lung it was 106%; with HOP-92 NSCLC it was 94.1%; in the test on NCI-H522 lung, 96.5%. The growth in the test with A549/ATCC NSCLC is 86.8%; in the test on 786-0 renal, 90.8%; in the test with COLO 205 colon, 108%; in the test with DU-145 prostate it was 106%; in the test with K-562 leukemia it was 91.7%; in the test on MALME-3M melanoma it was 103%. The growth was 98.4% in the test with MDA-MB-231 breast; 110% in the test with RXF 393 renal; 92.8% in the test on SF-268 CNS; 96.6% in the test with SF-295 CNS; 95.6% in the test on SF-539 CNS; 87.9% with UACC-257 melanoma. Besides, in the test with M14 melanoma, the growth is 96.1%.

Regarding `Cc1[nH]c(C(=O)Nc2ccc(C(N)=O)cc2NC(C)C)c(Cl)c1Cl`, the growth in the test with NCI-H23 lung is 85.8%; with NCI-H226 lung, 91.6%; in the test with NCI-H322M lung, 98.7%; in the test with HOP-62 NSCLC it was 104%; with NCI-H460 lung it was 93.1%; in the test on NCI-H522 lung it was 79.3%. The growth was 85.5% with A549/ATCC NSCLC; 91.1% with 786-0 renal; 122% with COLO 205 colon; 100% in the test on DU-145 prostate; 85.8% in the test with K-562 leukemia; 94.4% in the test on MALME-3M melanoma. Further, the growth with MDA-MB-231 breast was 90.1%; in the test on RXF 393 renal it was 94.7%; in the test on SF-268 CNS, 86.5%; with SF-295 CNS, 100%; in the test on SF-539 CNS, 92.8%; in the test with UACC-257 melanoma, 96.2%. Moreover, the growth in the test on M14 melanoma is 87.6%.

Regarding `C=C(CO)[C@@H]1CC[C@]2(COC3CCCCO3)CC[C@]3(C)[C@H](CC[C@@H]4[C@@]5(C)C=C(C=O)C(=O)C(C)(C)[C@@H]5CC[C@]43C)[C@@H]12` (some centres not stated), the growth was -63.6% (active) with NCI-H23 lung; -54.3% (active) in the test with NCI-H226 lung; -22.6% (active) with NCI-H322M lung; -86.8% (active) in the test with HOP-62 NSCLC; -73.1% (active) with NCI-H460 lung; -80.5% (active) with NCI-H522 lung. In addition, the growth was -77.4% (active) in the test with A549/ATCC NSCLC; -91.2% (active) with 786-0 renal; -60.2% (active) in the test with COLO 205 colon; -98% (active) with DU-145 prostate; -60.7% (active) in the test on K-562 leukemia; -78.4% (active) with MALME-3M melanoma. In addition, the growth is -58.4% (active) in the test on MDA-MB-231 breast; -86.2% (active) with RXF 393 renal; -83.2% (active) in the test with SF-268 CNS; -89.5% (active) in the test on SF-295 CNS; -90.1% (active) in the test with SF-539 CNS; -64.4% (active) in the test on UACC-257 melanoma. For the same compound, the growth with M14 melanoma was -65.5% (active).

Regarding `CN1CCN(Cc2ccc(NC(=O)c3cncc(C#Cc4cnn5ccccc45)c3)cc2C(F)(F)F)CC1`, the growth in the test with NCI-H23 lung was -43.9% (active); in the test with NCI-H322M lung, -2.81% (active); with HOP-62 NSCLC, -15.4% (active); in the test on NCI-H460 lung it was -22.5% (active); in the test on HOP-92 NSCLC it was -7.15% (active); with NCI-H522 lung, -14.7% (active). The growth in the test with A549/ATCC NSCLC was 4.64% (active); in the test on 786-0 renal, 4.29% (active); in the test with COLO 205 colon it was -33.6% (active); with DU-145 prostate, 4.16% (active); in the test on K-562 leukemia, 1.13% (active); with MALME-3M melanoma it was -61.3% (active). The growth is -7.64% (active) with MDA-MB-231 breast; -44.8% (active) in the test with RXF 393 renal; -32.8% (active) in the test on SF-268 CNS; 20.7% in the test on SF-295 CNS; -58.4% (active) in the test on SF-539 CNS; 11% in the test on UACC-257 melanoma. The growth in the test on M14 melanoma is -39.6% (active).
